Source: PubChem (several laboratories)
In the library only some 3.3% were active in any assay of this set; here they are far more common.
PfM18AAP inh = blocks P. falciparum M18 aspartyl aminopeptidase. recombinant PfM18AAP, H-Glu-NHMec fluorogenic cleavage. inhibition, % at 7.35 µM. 290,000 tested, 1.2% active. AID 1822;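 active = inhibition above the campaign mean inhibition over all tested compounds plus 3 SD, cut at about 28% in these data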;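 also: 0% = plate median of test compound wells and 100% = 2 mM ZnCl2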
UHRF1 binding = UHRF1 methyl-DNA binding inhibition; Q96T88; inhibition, % at 4.4 µM; 370,000 tested, 0.75% active; AID 687016; UHRF1 binding to methylated oligo, TR-FRET; in the data active = inhibition above about 21%;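 also: UHRF1 SRA domain binding a hemimethylated CpG hairpin DNA probe; 0% = median of test compound wells and 100% = reference inhibitor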
Target sequence (Q96T88 whole entry, looked up, the tested form may be a part): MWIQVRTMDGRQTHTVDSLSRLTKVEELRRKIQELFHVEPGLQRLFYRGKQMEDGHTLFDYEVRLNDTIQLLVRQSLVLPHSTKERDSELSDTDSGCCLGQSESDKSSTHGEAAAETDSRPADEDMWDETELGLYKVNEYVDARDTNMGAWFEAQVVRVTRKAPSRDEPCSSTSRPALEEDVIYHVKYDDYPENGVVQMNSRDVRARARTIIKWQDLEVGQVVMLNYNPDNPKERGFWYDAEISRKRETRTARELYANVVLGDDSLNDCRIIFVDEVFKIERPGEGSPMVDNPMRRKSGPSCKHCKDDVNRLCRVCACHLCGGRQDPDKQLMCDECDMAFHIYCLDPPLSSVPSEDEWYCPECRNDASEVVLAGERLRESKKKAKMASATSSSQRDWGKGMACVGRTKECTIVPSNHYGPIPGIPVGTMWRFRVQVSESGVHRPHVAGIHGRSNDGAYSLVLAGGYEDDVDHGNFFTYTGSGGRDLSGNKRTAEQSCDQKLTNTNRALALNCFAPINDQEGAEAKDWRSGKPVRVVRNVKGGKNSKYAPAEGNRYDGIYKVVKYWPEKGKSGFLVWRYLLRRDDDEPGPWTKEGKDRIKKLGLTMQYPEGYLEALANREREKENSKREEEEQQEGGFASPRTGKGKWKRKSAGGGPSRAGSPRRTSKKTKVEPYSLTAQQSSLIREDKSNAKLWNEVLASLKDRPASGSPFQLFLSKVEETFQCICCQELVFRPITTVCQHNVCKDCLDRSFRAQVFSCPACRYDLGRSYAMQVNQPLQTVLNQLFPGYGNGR
PRMT1 FP inh = blocks human protein arginine methyltransferase 1. Q99873. recombinant PRMT1, activity-based probe fluorescence polarization. inhibition, % at 2.79 µM. 370,000 tested, 1.3% active. AID 652257;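 active = inhibition above about 21% made by adding two undisclosed values, limit read from the data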
MBD2 DNA inh = blocks human MBD2 binding to methylated DNA. Q9UBB5. TR-FRET, MBD2 binding to methylated oligonucleotide. inhibition, % at 4.4 µM. 370,000 tested, 0.31% active. AID 686964; in the data active = inhibition above about 13%
PfG6PD inh = PfG6PD (Plasmodium falciparum) enzyme inhibition | PfGluPho enzyme, NADPH resazurin-diaphorase fluorescence | inhibition, % at 20 µM | 350,000 tested, 0.78% active | AID 504690;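 active = inhibition reaching at least a set limit at 20 µM in the primary screen, cut at about 59% in these data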;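 also: 0% = DMSO wells with substrate and 100% = DMSO wells lacking glucose-6-phosphate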
PRMT1 confirm = PRMT1 (human) inhibition, FP confirmation; shares compounds with PRMT1 FP inh; recombinant His-PRMT1, activity-based probe fluorescence polarization; 3,300 tested, 42% active; inhibition, % at 2.79 µM;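 active = mean inhibition across replicates above the hit cutoff derived for the earlier primary screen, cut at about 22% in these data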
An asterisk follows results filed as active.

What do the screens show for `C=C/C(C)=C/C[C@H]1C(=C)CCC2[C@](C)(C(=O)O)CCC[C@@]21C` (stereo partly drawn)?
PfG6PD inh: -23

What do the screens show for `COc1ccccc1NC(=O)c1c(NC(=O)CCC(=O)O)sc2c1CCCCC2`?
PfM18AAP inh: 20; UHRF1 binding: -3; PRMT1 FP inh: 32*; MBD2 DNA inh: -2; PfG6PD inh: -18; PRMT1 confirm: -1

Results for O=C(c1ccc2nc(-c3ccco3)c(-c3ccco3)nc2c1)N1CCN(c2ccccc2)CC1 ?
PfM18AAP inh: 15; UHRF1 binding: 8; PRMT1 FP inh: 54*; MBD2 DNA inh: -8; PfG6PD inh: 21; PRMT1 confirm: 4

How did Cc1cc2nc(-c3ccc(F)cc3)c(CC3CCCCC3)n2c(C)c1Br do in these assays?
UHRF1 binding: -3; PRMT1 FP inh: 1; MBD2 DNA inh: 0

What do the screens show for `c1ccc(C2=NNC(c3ccccn3)=NN2)nc1`?
PfM18AAP inh: 17; UHRF1 binding: 1; PRMT1 FP inh: 1; MBD2 DNA inh: 1; PfG6PD inh: 30

How did CCc1nc2ccc(C(=O)N3CCN(c4ccccc4)CC3)cc2nc1CC do in these assays?
PfM18AAP inh: -4; UHRF1 binding: -1; PRMT1 FP inh: 0; MBD2 DNA inh: -1; PfG6PD inh: 9

What do the screens show for `Cc1cccc(C)c1NC(=O)/C(=C/c1ccco1)c1ccccc1`?
PfM18AAP inh: -15; UHRF1 binding: 0; PRMT1 FP inh: 26*; MBD2 DNA inh: 5; PfG6PD inh: -9; PRMT1 confirm: 4

What do the screens show for `COc1cc(NC(=O)C2CCCN(S(=O)(=O)c3ccc(C)cc3)C2)cc(OC)c1` (stereo not drawn)?
UHRF1 binding: -3; PRMT1 FP inh: -2; MBD2 DNA inh: 1

Results for Cc1ccccc1-c1ccc2c(c1)[C@@H]1C[C@H]3[C@@H](CN1CC2)[C@H](C)ON3C ?
UHRF1 binding: -1; PRMT1 FP inh: -2; MBD2 DNA inh: 1

What do the screens show for `Cc1ccc(SCCC(=O)Nc2ccccc2Br)cc1`?
PfM18AAP inh: 5; UHRF1 binding: 1; PRMT1 FP inh: 0; MBD2 DNA inh: -1; PfG6PD inh: 7

What do the screens show for `O=C(O)c1ccc(CN2C(=O)CSC2=S)cc1`?
PfM18AAP inh: -9; UHRF1 binding: 10; PRMT1 FP inh: 29*; MBD2 DNA inh: 1; PfG6PD inh: -10; PRMT1 confirm: 5

How did CC(=O)Nc1cc(N2C(=O)CCC2=O)ccc1Cl do in these assays?
PfM18AAP inh: 1; UHRF1 binding: 3; PRMT1 FP inh: 0; MBD2 DNA inh: 6; PfG6PD inh: -12

How did Cc1c(N2C(=O)/C(=C/C3CC=CCC3)SC2=S)c(=O)n(-c2ccccc2)n1C (stereo not drawn) do in these assays?
PfM18AAP inh: -17; UHRF1 binding: -8; PRMT1 FP inh: 39*; MBD2 DNA inh: -2; PfG6PD inh: 16; PRMT1 confirm: 26*

What do the screens show for `COc1ccc([C@H]2N[C@]3(CCCN(Cc4ccc(Br)cc4)C3=O)[C@H]3C(=O)N(Cc4ccccc4)C(=O)[C@@H]23)cc1`?
UHRF1 binding: 6; PRMT1 FP inh: 8; MBD2 DNA inh: 5; PfG6PD inh: 23

Results for Cc1ccc2c(CC(=O)N(C)c3c(N)n(Cc4ccccc4)c(=O)[nH]c3=O)coc2c1 ?
UHRF1 binding: -4; PRMT1 FP inh: 94*; MBD2 DNA inh: -3; PfG6PD inh: 7; PRMT1 confirm: -2

Results for O=C(c1ccccc1)c1ccccc1N1C(=O)C=CC1=O ?
PfM18AAP inh: -85; UHRF1 binding: -1; PRMT1 FP inh: 85*; MBD2 DNA inh: -7; PfG6PD inh: 55; PRMT1 confirm: 97*

Results for CCCC(=O)Nc1cc(OC)c(NC(=S)Nc2cccc(C)c2)cc1OC ?
UHRF1 binding: -2; PRMT1 FP inh: 39*; MBD2 DNA inh: 2; PfG6PD inh: 4; PRMT1 confirm: -5

What do the screens show for `CCN1C(=O)c2cccc3c(Cl)ccc(c23)C1=O`?
PfM18AAP inh: -8; UHRF1 binding: 4; PRMT1 FP inh: -5; MBD2 DNA inh: 3; PfG6PD inh: 5

What do the screens show for `COc1ccc(OCC(=O)N/N=C2\CCCc3ccccc32)cc1`?
PfM18AAP inh: 0; UHRF1 binding: 1; PRMT1 FP inh: 2; MBD2 DNA inh: 1; PfG6PD inh: 5
